Laboratory results taken from PubChem BioAssay (NCI).
Compounds without any hit were thinned out: in the full panel of roughly 83,000, 20% have a hit.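 Values shown are percent growth following 48 h exposure of cells in 96-well plates to a single concentration of compound; below 10 was considered active.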 Values without a mark were called inactive. Activity calls are given as the source filed them.

Tested on: HL-60(TB) leukemia
Assay: NCI-60 one-dose screen, 48 h (100 = growth as untreated, 0 = no growth, -100 = all killed)
Conditions: 10 µM unless noted

Compound | growth
COc1ccc2nc(NC(=O)c3cccnc3Nc3cc(OC)c(OC)c(OC)c3)sc2c1 | 51.8%
CCS(=O)(=O)N[C@@H]1O[C@H](COC(C)=O)C(OC(C)=O)[C@H](OC(C)=O)C1OC(C)=O (stereo not given in full) | 117%
Cc1cc2nc(C(Cl)Cl)nc(-c3ccc(Cl)cc3)n2n1 | -8.18% (active)
CC1(C)CC(=O)C2=C(C1)Nc1cc3c(cc1C2c1ccc(F)cc1)OCO3 (stereo not given) | 90.2%
C=CCOc1ccc2c(C)cc(=O)oc2c1 | 118%
O=C1C2C(C(=O)N1CC[Se][Se]CCN1C(=O)C3C(C1=O)[C@H]1C=C[C@@H]3C1)[C@H]1C=C[C@@H]2C1 (stereo not given in full) | -54.7% (active)
ClC(Cl)c1nc(-c2ccccc2)nc2cc(-c3ccccc3)nn12 | 94.9%
O=C1/C(=C/c2c[nH]c(=O)[nH]c2=O)SC(=S)N1Cc1ccccc1 | 99.3%
Clc1ccc(COc2ccc(Nc3ncnc4onc(-c5ccccc5)c34)cc2)cc1 | 98.8%
Cn1c(=O)c2c(nc(Nc3cc(=O)[nH]c(=O)[nH]3)n2Cc2ccccc2)n(C)c1=O | 90.6%
Cc1nnc(/N=C2\NC(=O)/C(=C/c3ccsc3)S2)s1 | 102%
C=C1C(=O)O[C@H]2[C@H]1CC/C(CNC(=O)c1c[nH]c3ccc(F)cc13)=C\CC[C@@]1(C)O[C@@H]21 | -35% (active)
Oc1ccc(/C=C/c2ccccc2)cc1 | 34.1%
CCOC(=O)CCN(CC(C)C)C(=S)Nc1ccccc1 | 97.2%
CCCCCCCCCCCC[n+]1ccccc1 | -49.7% (active)
Cc1cc(C)n(C(=O)c2nn(-c3ccc(Cl)cc3)cc2O)n1 | 39.8%
O=c1c(/C=C/c2ccco2)nnc2sc(Nc3ccc(Cl)cc3)nn12 | 101%
C=C1C(=O)O[C@H]2[C@H]1CC/C(COC(=O)NCCc1ccc(Br)cc1)=C\CC[C@@]1(C)O[C@@H]21 | -14% (active)
c1ccc2[nH]c(Cc3nc4ccccc4[nH]3)nc2c1 | 75.6%
O=C(C(=O)N1CCCCC1)c1ccc(OC2OC(CO)C(O)C(O)C2O)cc1 (stereo not given) | 77.8%

Compound | growth
COc1ccc(C=Nc2c(C(=O)Nc3cccc(Cl)c3C)sc3nc(C)c(C(=O)/C=C/c4ccc(OC)cc4)cc23)cc1 | 9.38% (active)
COc1ccc2c(O)c(/C=C3\N=Nc4ncccc43)oc2c1C[C@@H]1CCNC[C@H]1F | -23.3% (active)
COc1ccc(C(OCC2OC(n3ccc(NC(=O)c4ccccc4)nc3=O)C(O)C2O)(c2ccccc2)c2ccccc2)cc1 (stereo not given) | 22.9%
Oc1cc(O)c(Br)cc1Br | 104%
COc1ccc(Nc2nc(-c3cc(O)c(C)c(C)c3O)cs2)cc1 | 7.17% (active)
COc1cc2c(cc1O)C(=O)CCCC2 | 90.3%
CC[n+]1ccc(Nc2ccc(NC(=O)c3ccc(Nc4cc[n+](CC)c5ccc([N+](=O)[O-])cc45)cc3)cc2)cc1 | 66.9%
O=Nc1ccc(O)c2ccccc12 | -3.12% (active)
CCN1CCN(c2nc(C)cc(N(CCNc3ccnc4cc(Cl)ccc34)Cc3ccc4c(c3)OCO4)n2)CC1 | -57.7% (active)
CCN1C(=O)N(CC)C2C1NN=c1s/c(=C\c3ccccc3Br)c(=O)n12 (stereo not given) | -40.7% (active)
O=S(=O)(NCCCNc1cc(-c2cn(-c3ccccc3)nc2-c2cccc(O)c2)ccn1)c1ccc(F)cc1 | 30.5%
C=CC(=O)OC1CCC(C(C)(C)CC)CC1 (stereo not given) | 84%
Fc1ccc(Nc2ncnc3ccc(-c4cn[nH]c4)cc23)cc1Cl | 83.7%
CCOC(=O)Nc1ccc2c(c1)C(=O)N(CCOC)c1ccccc1O2 | -17.1% (active)
CN1CCN(c2ccc3nc(-c4cc(C(C)(C)C)c(O)c(C(C)(C)C)c4)[nH]c3c2)CC1 | 68.6%
CN1CCN(Cc2ccc(NC(=O)c3cncc(C#Cc4cnc(N)cc4C#N)c3)cc2C(F)(F)F)CC1 | 4.46% (active)
C=C(CNCCO)[C@@H]1CC[C@]2(CO)CC[C@]3(C)[C@H](CC[C@@H]4[C@@]5(C)CCC(NCCO)C(C)(C)[C@@H]5CC[C@]43C)[C@@H]12 (stereo not given in full) | 66.2%
CCOC(=O)c1cnn(-c2nc(-c3ccc(F)cc3)c(C#N)c(N3CCOCC3)n2)c1N | 93.1%
CC(=O)c1ccc(Br)c([N+](=O)[O-])c1 | 122%
CNCC[C@H](Oc1cccc2ccccc12)c1cccs1 | 85.5%
